Calls of active or inactive are those of the source. How the source made its calls: active means hit-call score of the fitted dose curve at least 0.9, where 1 is the maximum; inactive means score below 0.9.
Key:
[1] = read-out: Tumor necrosis factor receptor superfamily member 6 (Homo sapiens) (UniProt P25445); assay: LTEA_HepaRG_FAS: Life Technologies and Expression Analysis (LTEA) Assay for Fas cell surface death receptor (FAS) using HepaRG (AID 2283447); conditions: mRNA level, 48 h; actives raise or lower the signal
Outline: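 Differentiated HepaRG cells in serum-free induction medium were exposed 48 h to 8 half-log concentrations up to 100 uM in 0.5% DMSO, in duplicate. FAS mRNA was measured by qRT-PCR normalised to ACTB, GAPDH and POLR2A; bidirectional fit versus DMSO.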

[2] = read-out: Fatty acid synthase (Homo sapiens) (UniProt P49327); assay: LTEA_HepaRG_FASN: Life Technologies and Expression Analysis (LTEA) Assay for Fatty Acid Synthase (FASN) using HepaRG (AID 2283448); conditions: mRNA level, 48 h; actives raise or lower the signal;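 on AC50: differentiated human HepaRG liver cells in serum-free induction medium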
Outline: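 FASN transcript measured by TaqMan qRT-PCR, normalised to three housekeeping genes, after 48 h chemical exposure of HepaRG cells. Eight-point half-log series from 100 uM in 0.5% DMSO, duplicates; gain or loss fitted against vehicle.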

[3] = read-out: Cyclin Dependent Kinase Inhibitor 1A (CDKN1A), CDKN1A (gene 1026); assay: LTEA_HepaRG_CDKN1A: Life Technologies and Expression Analysis (LTEA) Assay for Cyclin Dependent Kinase Inhibitor 1A (CDKN1A) using HepaRG (AID 2283450); conditions: mRNA level, 48 h; actives raise or lower the signal
Outline: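 HepaRG, 48 h dosing, 8-pt half-log series from 100 uM top, 0.5% DMSO vehicle, duplicates. Readout: TaqMan qRT-PCR of CDKN1A transcript, housekeeping-normalized (ACTB, GAPDH, POLR2A). Up/down curve fit relative to DMSO.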

[4] = read-out: Cyclin D1 (CCND1), CCND1 (gene 595); assay: LTEA_HepaRG_CCND1: Life Technologies and Expression Analysis (LTEA) Assay for Cyclin D1 (CCND1) using HepaRG (AID 2283451); conditions: mRNA level, 48 h; actives raise or lower the signal;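 on AC50: differentiated human HepaRG liver cells in serum-free induction medium; TaqMan qRT-PCR transcript level normalised to ACTB GAPDH and POLR2A housekeeping genes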
Outline: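 qRT-PCR (Fluidigm 96.96 array) read-out of transcript level, housekeeping-normalized (ACTB/GAPDH/POLR2A). HepaRG cells, 48 h chemical exposure, 8-point half-log series from 100 uM, 0.5% DMSO vehicle; gain or loss relative to DMSO baseline.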

[5] = read-out: catalase (CAT), CAT (gene 847); assay: LTEA_HepaRG_CAT: Life Technologies and Expression Analysis (LTEA) Assay for catalase (CAT) using HepaRG (AID 2283452); conditions: mRNA level, 48 h; actives raise or lower the signal
Outline: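 HepaRG cells in serum-free induction medium, 0.5% DMSO vehicle, exposed 48 h in duplicate over 8 half-log concentrations from 100 uM. CAT mRNA measured by qRT-PCR, normalized to ACTB, GAPDH, POLR2A; bidirectional fit versus DMSO.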

[6] = read-out: flavin-containing dimethylaniline monooxygenases 3 (FMO3), FMO3 (gene 2328); assay: LTEA_HepaRG_FMO3: Life Technologies and Expression Analysis (LTEA) Assay for flavin-containing dimethylaniline monooxygenases 3 (FMO3) using HepaRG (AID 2283453); conditions: mRNA level, 48 h; actives raise or lower the signal;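 on AC50: differentiated human HepaRG liver cells in serum-free induction medium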
Outline: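 FMO3 transcript quantified by TaqMan qRT-PCR against three housekeeping genes after 48 h chemical exposure of HepaRG cells. Eight-point half-log series, top 100 uM, 0.5% DMSO vehicle; phenobarbital 1mM induction control; up- or down-regulation fitted.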

[7] = read-out: Cytochrome P450 (CYP1A1), CYP1A1 (gene 1543); assay: LTEA_HepaRG_CYP1A1: Life Technologies and Expression Analysis (LTEA) Assay for Cytochrome P450 (CYP1A1) using HepaRG (AID 2283454); conditions: mRNA level, 48 h; actives raise or lower the signal
Outline: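 qRT-PCR read-out: CYP1A1 transcript normalized to three housekeeping genes, fitted bidirectionally against 0.5% DMSO vehicle baseline. Human HepaRG cells, 48 h chemical exposure, 8-point half-log series topping at 100 uM.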

[8] = read-out: CFLAR gene, CFLAR (gene 8837); assay: LTEA_HepaRG_CFLAR: Life Technologies and Expression Analysis (LTEA) Assay for CFLAR gene using HepaRG (AID 2283455); conditions: mRNA level, 48 h; actives raise or lower the signal
Outline: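 qRT-PCR read-out (Fluidigm/TaqMan) of CFLAR mRNA, normalized to three housekeeping genes, in differentiated human HepaRG cells after 48 h chemical exposure; 8-point half-log series from 100 uM in 0.5% DMSO; bidirectional curve fitting versus DMSO.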

[9] = read-out: Forkhead box O1 (FOXO1), FOXO1 (gene 2308); assay: LTEA_HepaRG_FOXO1: Life Technologies and Expression Analysis (LTEA) Assay for Forkhead box O1 (FOXO1) using HepaRG (AID 2283456); conditions: mRNA level, 48 h; actives raise or lower the signal
Outline: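 HepaRG, 48 h exposure, 8-pt half-log series from 100 uM in 0.5% DMSO, duplicates; Fluidigm qRT-PCR mRNA, housekeeping-normalised; bidirectional fit vs DMSO baseline.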

[10] = read-out: growth arrest and DNA damage 45 (GADD45A), GADD45A (gene 1647); assay: LTEA_HepaRG_GADD45A: Life Technologies and Expression Analysis (LTEA) Assay for growth arrest and DNA damage 45 (GADD45A) using HepaRG (AID 2283458); conditions: mRNA level, 48 h; actives raise or lower the signal
Outline: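 GADD45A expression was measured by TaqMan qRT-PCR against three housekeeping genes (ACTB, GAPDH, POLR2A) after 48 h treatment of HepaRG cells. Eight-point half-log series up to 100 uM in 0.5% DMSO, run in duplicate.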

[11] = read-out: Forkhead box O3 (FOXO3), FOXO3 (gene 2309); assay: LTEA_HepaRG_FOXO3: Life Technologies and Expression Analysis (LTEA) Assay for Forkhead box O3 (FOXO3) using HepaRG (AID 2283459); conditions: mRNA level, 48 h; actives raise or lower the signal
Outline: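 qRT-PCR readout of FOXO3 transcript, normalized to three housekeeping genes (ACTB, GAPDH, POLR2A); gain or loss fitted against 0.5% DMSO vehicle. HepaRG cells, 48 h chemical exposure, 8-point half-log series, top 100 uM.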

[12] = read-out: ABC Transporter (ABCC3), ABCC3 (gene 8714); assay: LTEA_HepaRG_ABCC3: Life Technologies and Expression Analysis (LTEA) Assay for ABC Transporter (ABCC3) using HepaRG (AID 2283462); conditions: mRNA level, 48 h; actives raise or lower the signal
Outline: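 qRT-PCR read-out of ABCC3 transcript, normalized to three housekeeping genes (ACTB, GAPDH, POLR2A), after 48 h chemical exposure of human HepaRG cells. Eight half-log concentrations, highest 100 uM, in 0.5% DMSO; gain or loss fitted relative to DMSO baseline.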

[13] = read-out: ABC Transporter (ABCB11), ABCB11 (gene 8647); assay: LTEA_HepaRG_ABCB11: Life Technologies and Expression Analysis (LTEA) Assay for ABC Transporter (ABCB11) using HepaRG (AID 2283463); conditions: mRNA level, 48 h; actives raise or lower the signal
Outline: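 HepaRG, 48 h exposure, 8-pt half-log CRC top 100 uM, 0.5% DMSO vehicle, duplicates. Readout: TaqMan qRT-PCR of ABCB11 mRNA, housekeeping-normalized (ACTB/GAPDH/POLR2A). Bidirectional fit vs DMSO baseline.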

[14] = read-out: ABC Transporter (ABCC2), ABCC2 (gene 1244); assay: LTEA_HepaRG_ABCC2: Life Technologies and Expression Analysis (LTEA) Assay for ABC Transporter (ABCC2) using HepaRG (AID 2283464); conditions: mRNA level, 48 h; actives raise or lower the signal
Outline: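 qRT-PCR (TaqMan, Fluidigm array) read-out of ABCC2 mRNA, normalized to three housekeeping genes. Differentiated HepaRG cells were treated 48 h in serum-free induction medium with 8-point half-log series from 100 uM in 0.5% DMSO; curves fitted bidirectionally relative to DMSO.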

[15] = read-out: Broad substrate specificity ATP-binding cassette transporter ABCG2 (Homo sapiens) (UniProt Q9UNQ0); assay: LTEA_HepaRG_ABCG2: Life Technologies and Expression Analysis (LTEA) Assay for ABC Transporter (ABCG2) using HepaRG (AID 2283465); conditions: mRNA level, 48 h; actives raise or lower the signal
Outline: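 HepaRG, 48 h exposure, 8-pt half-log series from 100 uM, 0.5% DMSO vehicle, duplicates. Readout: ABCG2 transcript by qRT-PCR (Fluidigm array), housekeeping-normalized; bidirectional curve fit relative to DMSO baseline.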

[16] = read-out: ABC Transporter (ABCB1), ABCB1 (gene 5243); assay: LTEA_HepaRG_ABCB1: Life Technologies and Expression Analysis (LTEA) Assay for ABC Transporter (ABCB1) using HepaRG (AID 2283460); conditions: mRNA level, 48 h; actives raise or lower the signal
Outline: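 HepaRG, 48 h exposure, 8-pt half-log series from 100 uM, 0.5% DMSO vehicle, duplicates. Readout: ABCB1 transcript by Fluidigm TaqMan qRT-PCR, housekeeping-normalized; bidirectional curve fit vs DMSO baseline.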

[17] = read-out: growth arrest and DNA damage 45 (GADD45B), GADD45B (gene 4616); assay: LTEA_HepaRG_GADD45B: Life Technologies and Expression Analysis (LTEA) Assay for growth arrest and DNA damage 45 (GADD45B) using HepaRG (AID 2283461); conditions: mRNA level, 48 h; actives raise or lower the signal
Outline: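 qRT-PCR read-out (Fluidigm TaqMan, housekeeping-normalized) of mRNA change in human HepaRG cells after 48 h chemical exposure; 8-point curve, top 100 uM, half-log steps, 0.5% DMSO vehicle; gain or loss fitted relative to DMSO baseline.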

[18] = CEETOX_H295R_TESTO: CeeTox H295R High-throughput Steroidogenesis Assay for Testosterone (TESTO) (AID 2283457); conditions: actives raise or lower the signal
Outline: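 Readout: testosterone quantified by HPLC-MS/MS (C18, ESI positive) after MTBE liquid-liquid extraction of culture medium. Cells were H295R, 48 h chemical exposure per OECD 456 with modifications. Gain or loss of signal fitted relative to DMSO.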

Measured: AC50

Broad substrate specificity ATP-binding cassette transporter ABCG2 (Homo sapiens), sequence (Q9UNQ0 whole entry, looked up): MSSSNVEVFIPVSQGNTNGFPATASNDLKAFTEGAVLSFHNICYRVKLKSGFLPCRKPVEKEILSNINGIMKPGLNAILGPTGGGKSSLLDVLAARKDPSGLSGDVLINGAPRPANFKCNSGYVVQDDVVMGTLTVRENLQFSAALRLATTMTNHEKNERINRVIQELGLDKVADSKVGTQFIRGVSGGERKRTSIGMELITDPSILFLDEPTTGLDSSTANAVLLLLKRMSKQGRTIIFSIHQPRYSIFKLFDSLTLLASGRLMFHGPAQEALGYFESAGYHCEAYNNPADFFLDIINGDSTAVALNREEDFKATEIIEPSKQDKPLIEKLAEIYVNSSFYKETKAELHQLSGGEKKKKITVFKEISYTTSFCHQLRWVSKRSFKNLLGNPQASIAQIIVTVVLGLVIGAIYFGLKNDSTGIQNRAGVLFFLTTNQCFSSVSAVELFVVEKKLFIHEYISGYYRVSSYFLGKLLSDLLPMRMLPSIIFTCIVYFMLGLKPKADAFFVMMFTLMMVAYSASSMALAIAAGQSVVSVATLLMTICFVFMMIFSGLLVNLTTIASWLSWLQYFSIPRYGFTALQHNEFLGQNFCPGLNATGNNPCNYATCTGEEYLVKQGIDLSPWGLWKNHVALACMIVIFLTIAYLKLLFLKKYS
Fatty acid synthase (Homo sapiens), sequence (P49327 whole entry, looked up): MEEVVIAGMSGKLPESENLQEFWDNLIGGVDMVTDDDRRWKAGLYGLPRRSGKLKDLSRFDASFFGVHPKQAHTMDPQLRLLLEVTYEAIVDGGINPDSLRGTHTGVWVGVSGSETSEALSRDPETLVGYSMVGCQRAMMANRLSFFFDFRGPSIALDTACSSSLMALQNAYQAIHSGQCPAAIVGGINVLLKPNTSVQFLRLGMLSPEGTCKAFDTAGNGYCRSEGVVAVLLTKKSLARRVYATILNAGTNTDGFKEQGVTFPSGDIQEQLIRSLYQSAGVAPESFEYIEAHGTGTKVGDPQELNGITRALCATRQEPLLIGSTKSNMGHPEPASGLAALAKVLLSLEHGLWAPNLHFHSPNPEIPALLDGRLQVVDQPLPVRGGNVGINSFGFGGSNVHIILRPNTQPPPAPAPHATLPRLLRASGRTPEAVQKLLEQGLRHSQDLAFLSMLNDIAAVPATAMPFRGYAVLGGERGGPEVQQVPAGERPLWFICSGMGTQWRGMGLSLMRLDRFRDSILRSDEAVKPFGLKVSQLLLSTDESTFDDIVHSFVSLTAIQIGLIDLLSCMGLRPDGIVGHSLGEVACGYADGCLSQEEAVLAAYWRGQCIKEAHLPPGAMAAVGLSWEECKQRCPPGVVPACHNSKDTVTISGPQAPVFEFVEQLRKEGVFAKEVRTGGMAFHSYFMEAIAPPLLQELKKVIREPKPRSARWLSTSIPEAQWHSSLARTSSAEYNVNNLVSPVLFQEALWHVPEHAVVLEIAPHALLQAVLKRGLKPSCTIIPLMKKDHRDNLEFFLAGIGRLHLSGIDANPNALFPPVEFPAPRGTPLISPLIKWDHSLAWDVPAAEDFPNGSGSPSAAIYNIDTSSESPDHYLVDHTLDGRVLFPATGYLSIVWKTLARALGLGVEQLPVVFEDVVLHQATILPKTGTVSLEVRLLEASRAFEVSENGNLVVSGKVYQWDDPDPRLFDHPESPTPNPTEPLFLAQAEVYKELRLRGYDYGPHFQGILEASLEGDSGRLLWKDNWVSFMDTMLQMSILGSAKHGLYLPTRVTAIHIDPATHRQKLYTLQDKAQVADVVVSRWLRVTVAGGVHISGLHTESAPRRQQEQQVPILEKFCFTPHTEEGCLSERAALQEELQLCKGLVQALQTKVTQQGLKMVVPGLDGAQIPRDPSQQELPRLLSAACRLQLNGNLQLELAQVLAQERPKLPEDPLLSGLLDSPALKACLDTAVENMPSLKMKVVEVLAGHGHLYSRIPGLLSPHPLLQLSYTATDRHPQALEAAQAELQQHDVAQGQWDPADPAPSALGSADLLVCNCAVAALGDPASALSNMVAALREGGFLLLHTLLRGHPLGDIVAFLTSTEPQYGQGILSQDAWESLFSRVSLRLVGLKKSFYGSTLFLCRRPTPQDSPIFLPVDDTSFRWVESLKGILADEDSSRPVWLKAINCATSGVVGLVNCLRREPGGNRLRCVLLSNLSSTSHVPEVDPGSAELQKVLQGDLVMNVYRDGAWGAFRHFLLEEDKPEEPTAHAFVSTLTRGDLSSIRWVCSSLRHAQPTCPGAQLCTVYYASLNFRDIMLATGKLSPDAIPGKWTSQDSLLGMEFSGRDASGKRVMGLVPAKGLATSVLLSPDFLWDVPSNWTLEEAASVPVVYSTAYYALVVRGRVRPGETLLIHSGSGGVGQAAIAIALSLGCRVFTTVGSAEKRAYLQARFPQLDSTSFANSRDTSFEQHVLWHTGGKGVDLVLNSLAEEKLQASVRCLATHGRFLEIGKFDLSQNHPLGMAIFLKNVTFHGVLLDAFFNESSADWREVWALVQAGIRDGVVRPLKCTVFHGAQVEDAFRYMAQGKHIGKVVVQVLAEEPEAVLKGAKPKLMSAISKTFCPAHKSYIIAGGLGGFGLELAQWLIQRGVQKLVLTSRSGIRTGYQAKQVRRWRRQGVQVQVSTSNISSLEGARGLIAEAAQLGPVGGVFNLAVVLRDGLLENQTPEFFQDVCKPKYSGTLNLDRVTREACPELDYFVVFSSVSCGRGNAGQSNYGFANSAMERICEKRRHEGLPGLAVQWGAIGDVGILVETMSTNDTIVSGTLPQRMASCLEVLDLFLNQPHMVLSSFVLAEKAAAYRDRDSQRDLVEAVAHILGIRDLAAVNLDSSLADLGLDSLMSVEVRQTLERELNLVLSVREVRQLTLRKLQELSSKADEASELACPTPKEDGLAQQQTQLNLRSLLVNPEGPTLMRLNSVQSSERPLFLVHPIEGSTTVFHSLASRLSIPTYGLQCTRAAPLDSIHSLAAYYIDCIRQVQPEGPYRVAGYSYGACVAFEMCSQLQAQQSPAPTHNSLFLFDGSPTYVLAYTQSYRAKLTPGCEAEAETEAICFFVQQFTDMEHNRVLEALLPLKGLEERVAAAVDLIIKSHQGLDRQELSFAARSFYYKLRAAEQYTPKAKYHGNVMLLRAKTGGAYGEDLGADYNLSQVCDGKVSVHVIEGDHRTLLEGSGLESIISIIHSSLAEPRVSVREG

COP(=O)(OC)O/C(C)=C/C(=O)N(C)C
active: [13] 11 µM
inactive: [1] | [2] | [3] | [4] | [5] | [6] | [7] | [8] | [9] | [10] | [11] | [12] | [14] | [15]

O=P(O)(O)CCCl
inactive: [1] | [2] | [5] | [6] | [7] | [9] | [10] | [16] | [17] | [12] | [13] | [14] | [15]
active: [3] 0.373 µM | [4] 0.261 µM

CCOP(=O)(OCC)Oc1nc(Cl)c(Cl)cc1Cl
inactive: [1] | [3] | [9] | [10] | [17] | [15]
active: [2] 60.2 µM | [4] 80.7 µM | [5] 91.1 µM | [6] 79.3 µM | [7] 73.5 µM | [12] 80.5 µM | [13] 79.2 µM | [14] 76.4 µM

CS(=O)(=O)c1ccc(C(=O)C2C(=O)CCCC2=O)c([N+](=O)[O-])c1
inactive: [1] | [2] | [3] | [4] | [5] | [6] | [8] | [9] | [10] | [17] | [12] | [13] | [14] | [15]
active: [7] 19.1 µM

CC(C)N1C(=O)N(c2ccccc2)CSC1=NC(C)(C)C
inactive: [1] | [2] | [4] | [7] | [9] | [11] | [17] | [12] | [14]
active: [3] 85.2 µM | [5] 75.4 µM | [6] 91.2 µM | [10] 81.2 µM | [16] 17.7 µM | [13] 94.4 µM | [15] 50 µM

Clc1cccc(C(Cl)(Cl)Cl)n1
active: [10] 89.4 µM
inactive: [1] | [2] | [3] | [4] | [5] | [6] | [7] | [8] | [9] | [11] | [12] | [13] | [14] | [15]

COC(=O)N(C(=O)N1CO[C@@]2(C(=O)OC)Cc3cc(Cl)ccc3C2=N1)c1ccc(OC(F)(F)F)cc1
active: [2] 18.8 µM | [5] 40 µM | [6] 40 µM | [7] 5.08 µM | [8] 29.8 µM | [13] 40 µM
inactive: [1] | [3] | [4] | [9] | [10] | [11] | [12] | [14] | [15]

CCOc1cc(C(C)(C)C)ccc1C1COC(c2c(F)cccc2F)=N1 (stereo not given)
inactive: [1] | [2] | [3] | [4] | [5] | [6] | [9] | [18] | [10] | [11] | [12] | [13]
active: [7] 19.2 µM | [14] 8.66 µM | [15] 9.15 µM
